Holding throughout (assay): PBM binding z-score (relative to random genomic background probes); higher = stronger binding; sequences stand for … in GC…GCGATTGACAGCGTAGAATGAAGG
Experiment [1] concerns PPARg:RXRa DBDmut IVT, anti-RXR (DBD mutation: RXRa K156A/R161A, NR concentration 270 nM, RXRa partner concentration 90 nM). Put shortly:
(§1)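 Regression normalization was applied to scanned fluorescence from custom Agilent 4×180K protein-binding microarrays. Before scanning, arrays were incubated 1 h with ligand-free nuclear receptor dimers, and binding was detected with antibodies against each partner (one per run). Binding z-scores use the random background probes as reference.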

In experiment [2] the test system is PPARg:RXRa IVT, anti-PPARg (NR concentration 270 nM, RXRa partner concentration 90 nM). The procedure, abridged: as §1
For experiment [3], the system named is PPARg DBDmut:RXRa IVT, anti-PPARg (DBD mutation: PPARg1 K132A/R137A, NR concentration 270 nM, RXRa partner concentration 90 nM). The procedure, abridged: as §1
The test system of experiment [4] is PPARg DBDmut IVT, anti-PPARg (DBD mutation: PPARg1 K132A/R137A, NR concentration 270 nM). Put shortly:
as §1

The subject of experiment [5] is PPARg homodimer (NR concentration 180 nM). Put shortly:
as §1

For experiment [6], the system named is PXR:RXRa (NR concentration 270 nM, RXRa partner concentration 90 nM). The procedure, abridged:
as §1

The test system of experiment [7] is PXR homodimer (NR concentration 270 nM). Put shortly:
as §1

In experiment [8] the test system is RARa:RXR (NR concentration 270 nM, RXRa partner concentration 90 nM). The procedure, abridged: as §1
For experiment [9], the system named is RARa homodimer (NR concentration 270 nM). Put shortly: as §1
In experiment [10] the test system is RARb:RXRa (NR concentration 270 nM, RXRa partner concentration 90 nM). The procedure, abridged: as §1

With ATCGAAAGGTCGTGCGGTGAGTATACAGAAAGGC, the PBM binding z-score in experiment [1] worked out at 0.148; in experiment [2] it was 1.68; in [3], 0.719; in experiment [4], 0.4; in [5], 3.06; in experiment [6] it was 3.2. Moreover, the PBM binding z-score was found to be 0.322 in experiment [7], 3.75 in experiment [8], 0.484 in experiment [9] and 3.7 in experiment [10].
With ATCTCTAGGTAGCCAAGTTCAGTGAATGCCGAAC, the PBM binding z-score in [1] is 0.328; in [2], 0.377; in experiment [3], -0.173; in experiment [4], 0.614; in experiment [5], 0.13; in experiment [6], 1.2. The PBM binding z-score amounted to 0.957 in experiment [7], 0.266 in experiment [8], 0.228 in experiment [9] and 0.669 in experiment [10].
Take CGTCCAAGTTCAACTAAGGTAACGTAAAGCACGC: the PBM binding z-score was 0.15 in experiment [1]; 1.1 in [2]; 0.262 in experiment [3]; 0.451 in experiment [4]; 1.83 in experiment [5]; 4.44 in [6]. The PBM binding z-score was 2.78 in experiment [7], 2.38 in experiment [8], 0.942 in experiment [9] and 3.63 in experiment [10].
As for AATACAGGGTCATCGTAGGCCAGAATACGCACAG, the PBM binding z-score in experiment [1] stood at 2.86; in experiment [2], 4.2; in [3], 1.53; in experiment [4], 0.878; in experiment [5] it was 1.87; in [6], 4.6. The PBM binding z-score in experiment [7] was found to be 0.787; in experiment [8], 4.56; in experiment [9] it was 1.11; in [10], 4.31.
As to TCAGACAGGTGAAGGTAAATCAGGTACGCAGTCG, the PBM binding z-score is 2.98 in experiment [1]; 1.27 in [2]; -0.386 in [3]; 0.474 in experiment [4]; 1.11 in experiment [5]; 0.994 in experiment [6]. Also, the PBM binding z-score is 0.51 in experiment [7], 1.26 in experiment [8], 0.658 in experiment [9] and 1.4 in experiment [10].
For TCAGACGGGTGAAGGTAACTCAGGTACGCAGTCG, the PBM binding z-score in experiment [1] is 1.98; in experiment [2], 0.818; in [3] it was -0.457; in experiment [4], -0.479; in [5], 0.581; in experiment [6], 0.181. Besides, the PBM binding z-score in experiment [7] was -0.137; in [8], 0.411; in experiment [9], -0.487; in [10], 0.641.
As for GCGGCTAGGTCAGGTTGGTCAGCTAACGGGTACG, the PBM binding z-score in [1] is 1.28; in [2], 1.36; in [3], -1.08; in experiment [4] it was -0.633; in experiment [5] it was 0.749; in [6], 0.325. Also, the PBM binding z-score in experiment [7] was -0.293; in experiment [8], 0.825; in [9] it was -0.0979; in [10], 3.26.
In the case of TAGCCTAGGTCAGATTGGGCCAGTATACGCTATA, the PBM binding z-score in experiment [1] is 0.821; in experiment [2], 1.47; in experiment [3], -0.745; in experiment [4], -0.0991; in experiment [5] it was 0.692; in experiment [6], 0.48. Also, the PBM binding z-score in [7] was -0.72; in experiment [8], 0.891; in [9], -0.737; in experiment [10] it was 3.16.
As to ATCGAAAGGTCGAGGTGAGTATCGAGAAAGGGAA, the PBM binding z-score in experiment [1] is 0.319; in [2] it was 2.07; in experiment [3], 0.156; in [4] it was 0.836; in [5], 1.5; in experiment [6] it was 2.44. In addition, the PBM binding z-score turned out to be 0.217 in [7], 3.52 in experiment [8], 0.474 in [9] and 4.2 in experiment [10].
With TGAATGAGGTTATAAGACCAGGGAACGTTGCAAA, the PBM binding z-score came out at 1.18 in experiment [1]; 1.75 in [2]; 0.985 in experiment [3]; 0.561 in experiment [4]; 0.257 in experiment [5]; 0.794 in [6]. The PBM binding z-score in [7] is -0.0148; in experiment [8] it was 1.33; in experiment [9], 0.0796; in experiment [10] it was 1.29.
For GCAGACAGGTCAAACGCAGGTAACTCAGGGTGGC, the PBM binding z-score was 2.15 in [1]; 1.91 in experiment [2]; 0.427 in experiment [3]; -0.842 in [4]; 2 in experiment [5]; 3.06 in experiment [6]. The PBM binding z-score in experiment [7] was -0.42; in experiment [8], 4.18; in [9], -0.318; in experiment [10] it was 4.17.

(Values after the supplement of paper PMC6555819.)
